L major viab = Leishmania major promastigote growth inhibition. inhibition, % at 10 µM. hit rate 9% among 200,000. Leishmania major promastigotes, resazurin fluorescence viability; in the data active = inhibition above about 50%;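 also: promastigotes grown with compound for 44 hours at 28 °C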
ROMK mod = modulates human ROMK potassium channel activity. Tet-inducible ROMK, thallium flux fluorescence; actives lie on both sides. P48048. B-score at 10 µM. AID 1918. hit rate 2% among 130,000;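 active = signal ratio slope over the read window, or its plate-corrected B-score, at least 3 SD from the plate mean, either direction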;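 also: B-score of the F/F0 ratio slope over 7 to 12 s after thallium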
p97 ATPase inh = blocks human p97 ATPase activity. hit rate 0.42% among 220,000. inhibition, % at 8 µM. recombinant p97 ATPase, Kinase-Glo ATP luminescence, 3 h. P55072; in the data active = inhibition above about 15%;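 also: 0% = DMSO vehicle and 100% = wells lacking enzyme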
Target sequence (P55072 whole entry, looked up): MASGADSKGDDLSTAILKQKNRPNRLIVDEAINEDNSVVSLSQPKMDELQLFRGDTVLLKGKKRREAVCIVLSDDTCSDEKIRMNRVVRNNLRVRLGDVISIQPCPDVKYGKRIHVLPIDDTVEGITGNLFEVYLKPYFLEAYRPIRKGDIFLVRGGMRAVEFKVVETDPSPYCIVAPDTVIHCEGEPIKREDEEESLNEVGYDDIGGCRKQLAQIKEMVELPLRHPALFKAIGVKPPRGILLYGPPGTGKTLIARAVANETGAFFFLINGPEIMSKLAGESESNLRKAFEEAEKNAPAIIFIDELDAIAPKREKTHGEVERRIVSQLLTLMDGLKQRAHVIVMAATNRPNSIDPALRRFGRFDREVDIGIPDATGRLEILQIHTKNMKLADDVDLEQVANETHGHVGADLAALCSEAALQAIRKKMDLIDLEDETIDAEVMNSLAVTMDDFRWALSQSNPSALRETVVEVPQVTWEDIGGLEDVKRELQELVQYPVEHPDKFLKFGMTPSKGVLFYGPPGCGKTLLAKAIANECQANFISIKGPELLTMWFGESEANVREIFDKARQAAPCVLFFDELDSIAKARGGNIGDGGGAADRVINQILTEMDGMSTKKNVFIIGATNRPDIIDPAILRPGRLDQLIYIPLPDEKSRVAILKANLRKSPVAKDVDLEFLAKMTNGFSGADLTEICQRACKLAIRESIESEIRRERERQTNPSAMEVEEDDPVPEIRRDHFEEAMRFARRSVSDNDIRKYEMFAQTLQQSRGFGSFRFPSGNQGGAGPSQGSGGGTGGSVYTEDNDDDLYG
bCat KO growth = beta-catenin-lacking colon tumor cell growth suppression. HCT116 beta-catenin knockout viability, CellTiter-Glo, 60 h; active compounds read low. viability, % at 10 µM. hit rate 1.5% among 140,000;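 active = viability at or under a set limit, the compound median less 4 SD, cut at about 6% in these data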;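 also: 0% = Hyamine 1622 control at 20 µM and 100% = untreated cell control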
INS promoter inh = TRM-6 insulin promoter activity inhibition; hit rate 0.9% among 130,000; TRM-6 cells (human fetal islet line), insulin promoter-eGFP reporter, imaging; reporter expression induced with tamoxifen; inhibition, % at 2 µM; AID 1273;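 active = inhibition above the mean plus 3 SD, with well images judged a real hit on visual review, cut at about 60% in these data, passing the limit was not always enough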
HCT116 PTEN-null = PTEN-deleted cell growth suppression; hit rate 1.2% among 140,000; viability, % at 10 µM; HCT116 PTEN-null viability, CellTiter-Glo, 60 h; active compounds read low;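 active = viability at or below a set limit, 4 SD under the median of all tested compounds, cut at about 3.7% in these data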;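 also: PTEN knockout HCT116 line with beta catenin targeted HCT116 as companion control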
The depositor's hits bear a star; / = no result shown. An excerpt weighted towards active compounds, which were near 10% of everything screened.

SMILES | L major viab | ROMK mod | p97 ATPase inh | bCat KO growth | INS promoter inh | HCT116 PTEN-null
O=C(NCC1CCCN(Cc2ccc3nonc3c2)C1)c1cccc(C(F)(F)F)c1 (stereo unspecified) | 87.0* | / | -3.3 | / | 21.4 | /
COc1cccc(/C=N/NC(=O)c2cc3c(OC)cccc3[nH]2)c1O | 95.0* | / | 4.9 | 6.0* | 4.0 | 2.6*
CCNC(=S)N1CCNC(=O)C1CC(=O)OC (stereo unspecified) | 0.9 | / | 3.6 | 95.2 | / | 107.9
CCn1cc([N+](=O)[O-])c(C(=O)Nc2ccc(Cn3nc(C)cc3C)cc2)n1 | 6.9 | / | 4.5 | 91.1 | -40.0 | 99.9
O=C(Nc1ncc(Cc2cccc(C(F)(F)F)c2)s1)c1ccc(-c2cccc([N+](=O)[O-])c2)o1 | 91.2* | / | -4.8 | 39.5 | / | 44.7
Oc1[nH]c2c(Cl)cc(Cl)cc2c1N=NC(=S)NCC1CCCO1 (stereo unspecified) | 97.5* | / | -8.1 | 1.4* | / | 0.5*
COc1ccc(NC2=NCC(Cc3ccc(Br)cc3)S2)cc1 (stereo unspecified) | 87.7* | -1.1 | -0.3 | 55.3 | -23.1 | 42.3
O=C(O)COc1ccccc1C(Nc1cccnc1)c1cc(Cl)c2cccnc2c1O (stereo unspecified) | -4.7 | 0.971 | 6.3 | / | 13.3 | /
COc1ccc(-n2cnnc2SCC(=O)Nc2ccc(N3CCOCC3)cc2)cc1 | 51.7* | / | 1.5 | 96.4 | 3.3 | 93.6
Cc1ccc(-c2csc(=S)n2CC(=O)OCC(=O)NCc2ccco2)cc1 | 17.7 | -0.579 | -7.7 | 64.8 | / | 66.5
CCCCC(O)(CCCC)C(=O)NN(C(=O)c1cccnc1Cl)c1ccccc1 | / | / | 1.9 | / | / | /
CCO[C@H]1OC(C(=O)NCc2ccccc2)=C[C@@H](c2cn(C(C)=O)c3ccccc23)[C@@H]1CCCO | 82.0* | / | 6.2 | / | / | /
CCn1c(NCc2ccccc2Cl)nc2ccccc21 | 51.1* | -2.03 | -1.6 | 86.6 | -48.8 | 80.5
Cc1cc(C)nc(Sc2nc(C)nc3c2oc2ccccc23)n1 | 71.8* | -0.148 | 0.3 | 14.3 | / | 14.1
COc1cccc(Nc2nc(-c3sc(NC(=O)CC(C)C)nc3C)cs2)c1 | 81.3* | / | -1.2 | 70.9 | -4.4 | 62.5
OCCC1CN(Cc2ccc3cc(Cl)ccc3n2)CCN1Cc1ccsc1 (stereo unspecified) | 18.1 | -0.211 | -0.2 | / | / | /
O=C(Nc1cccc2ccccc12)C12CC3CC(C1)CC(n1cnc([N+](=O)[O-])n1)(C3)C2 | 73.4* | -0.535 | 1.2 | 17.5 | -24.6 | 14.5
COc1ccc(COc2cc(-c3cccc(OC)c3)nc3ccc(NC(=O)c4ccc(OC)cc4)cc23)cc1 | 96.8* | 1.07 | 6.7 | 16.9 | -40.0 | 16.0
COc1ccc(/C=c2\s/c(=C/C(=O)c3ccc(C)cc3)[nH]c2=O)cc1OC | 37.1 | / | -7.3 | 56.7 | -87.9 | 34.1
C=CCN(C)CC/C=C1\c2ccccc2CSc2ccccc21 | 99.8* | -0.685 | 0.0 | 39.1 | -95.2 | 47.6
CCN(CC)S(=O)(=O)c1cc(NS(=O)(=O)c2cccc(Cl)c2)ccc1C | 65.0* | / | 4.2 | 92.3 | -74.1 | 102.3
O=C(NCCc1ccccc1)C(=O)Nc1ccc([N+](=O)[O-])cc1 | -6.2 | 0.0818 | 7.1 | / | / | /
S=c1nc(C2CC2)n(-c2ccccc2)[nH]1 | / | / | -1.0 | / | / | /
COC(=O)/C=C1\S/C(=N\N=C\CC(=O)OC)NC1=O | / | / | -6.7 | / | / | /
CCn1nc(C)c(CN2CCCC(CO)(Cc3cccc(Cl)c3)C2)c1C (stereo unspecified) | 53.1* | / | 0.5 | / | / | /
SMILES | L major viab | ROMK mod | p97 ATPase inh | bCat KO growth | INS promoter inh | HCT116 PTEN-null
Cn1cnc([N+](=O)[O-])c1N=C(N)N | / | / | 6.5 | / | / | /
COc1ccc(CCN=C(N)C(C)c2ccccc2)cc1OC (stereo unspecified) | / | / | 4.7 | / | / | /
COc1ccc(CNC(=S)Nc2ccc(OC)cc2)cc1 | 51.9* | / | 6.8 | 91.1 | 43.6 | 99.6
Cc1cc(Cl)ccc1NC(=S)NCCC(c1ccccc1)c1ccccc1 | 30.1 | / | 0.2 | 82.9 | 25.0 | 78.0
CCc1cc2c(NCC3CCCO3)ncnc2s1 (stereo unspecified) | 1.0 | -1.29 | -8.3 | 96.0 | 74.2* | 91.6
CCOc1ccccc1NC(=O)/C=C/C(N)=O | 100.5* | 0.0457 | 9.6 | 80.7 | 6.5 | 94.1
O=C(NC12CC3CC(CC(C3)C1)C2)c1ccccc1 | -6.2 | 0.903 | -5.5 | / | / | /
COc1ccc(-c2ccc(/C=C(\NC(=O)c3ccccc3)C(=O)N3CCOCC3)o2)cc1 | 7.2 | -0.53 | 0.1 | / | / | /
CCN(CC)C(=O)CSc1nc(N)c2c3c(sc2n1)CC(C)CC3 (stereo unspecified) | 64.2* | 1.35 | -8.4 | 78.0 | -7.1 | 85.2
